# In PubChem BioAssay:
# “And” between values parts separate entries of the source, which are not always exact repeats. Equal values may be shown once. The source made the active and inactive calls. Rule as the data show it, unless noted: active = parasite load remaining mostly below about 12% (no sharp cut-off); inactive = mostly above about 10%.
# How the values were obtained:
# [1] = liver-stage malaria parasite growth inhibition, primary screen, cell-based, HepG2, luciferase luminescence, HepG2 viability (AID 624349);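 also: 100% = mean of DMSO negative control wells on the same plate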; details: P. berghei liver stage in HepG2, luciferase luminescence, concentration not given here; parasite load remaining: stronger effect = lower value; viability: measured here: HepG2 viability without parasites
# [2] = stimulators of nuclear beta-catenin in C2C12, primary screen, imaging, WNT3A-conditioned medium, mouse C2C12, NPC library (AID 1117326; in the data active = nuclear beta-catenin stimulation mostly above about 4.2%, no sharp cut-off; inactive = mostly below about 10%); details: stronger effect = higher value
# [3] = tested on: Hepatitis C virus NS3 helicase; experiment: HCV NS3 helicase inhibitors, primary screen, biochemical, fluorescence polarization, LOPAC1280 library (AID 687035; in the data active = inhibition above about 37%); details: Purified HCV NS3 helicase, Cy5-dT15 ssDNA binding fluorescence polarization; stronger effect = higher value; concentration not given here
# [4] = Cy5 fluorescence quenching or enhancement artefacts, artefact control for HCV NS3 helicase inhibitor project, biochemical, LOPAC1280 (AID 687037; call rule not given here); details: Cy5-DNA-NS3h complex fluorescence interference counterscreen
SMILES,parasite load remaining [1],viability [1],nuclear beta-catenin stimulation ([2]; at 10 µM),"nuclear beta-catenin stimulation ([2]; stimulation, at 2 µM) [%]",inhibition [3],fluorescence ratio (interference) [4]
CCOc1ccc(Cc2nccc3cc(OCC)c(OCC)cc23)cc1OCC,28.9% (inactive) and 13.1% (inactive),78.6% and 42.8%,1.8% (inactive),7.1,–,–
CCCCC(CC)CN=C(N)NC(N)=NCCCCCCN=C(N)NC(N)=NCC(CC)CCCC (stereo not drawn),-0.04% (inactive) and -6.78% (inactive),41.3% and 33.2%,-3.7% (inactive),-1.8,–,–
COc1ccc(C(=O)c2ccccc2O)c(O)c1,83.1% (inactive) and 102% (inactive) and 55.6% (inactive),96.9% and 79.4% and 89.9%,1.1% (inactive),0.4,–,–
Cc1cc(=O)[nH]c(=S)[nH]1,70.4% (inactive),92%,-1.2% (inactive),-0.4,–,–
CCCCCCCCCCCCCCCCOP(=O)([O-])OCC[N+](C)(C)C,146% (inactive) and 43% (inactive),78.6% and 106%,-0.6% (inactive),1.9,–,–
O=C(OCC(O)CO)c1ccccc1Nc1ccnc2cc(Cl)ccc12 (stereo not drawn),9.85% (inactive) and 91.3% (inactive) and 74.6% (inactive),47.1% and 73.6% and 92%,3.1% (inactive),-0.3,–,–
O=c1c(O)c(-c2ccc(O)c(O)c2)oc2cc(O)cc(O)c12,49.9% (inactive) and 67.9% (inactive),108% and 73.7%,2.6% (inactive),1.7,2% (inactive),0.9 (inactive)
NC(N)=NC(=O)Cc1c(Cl)cccc1Cl,29.4% (inactive) and 52.8% (inactive) and 54.1% (inactive),118% and 76.4% and 154%,-0.4% (inactive),2.6,1% (inactive),1 (inactive)
CNC1(C)C2CCC(C2)C1(C)C (stereo not drawn),95.9% (inactive) and 84% (inactive),76% and 101%,0.3% (inactive),-2.6,0% (inactive),0.9 (inactive)
CCN(CC)CCNC(=O)c1ccc(NC(C)=O)cc1,46.9% (inactive),102%,-1.2% (inactive),1,-3% (inactive),1 (inactive)
